Test results taken from ChEMBL document CHEMBL1201862, “PubChem BioAssay data set” (2004).
Hit rate of the full screen: of about 54,000 sequences, about 3,300 (6.1%) were called active. Cut-off read from the data, not from the text of the source: active = GI50 up to about 1.1 µM and inactive = higher. A selection follows. Measured potencies and affinities stand elsewhere.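 Exposure lasted 48 hours, with cells grown in 96-well plates and compounds tested at five concentrations. The concentration for 50% growth inhibition is given as GI50.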

Test system: Malme-3M
Experiment: NCI tumour cell line growth inhibition, 48 h

Substance	GI50 [nM]
[Bis(aminomethyl)pentamethylenesilane]tetrachloropaltinum(IV), CHEMBL2146204	1220
[Bis(aminomethyl)tetramethylenesilane]dichloropaltinum(II), CHEMBL2146205	8590
[Bis(aminomethyl)dimethylsilane]tetrachloroplatinum(IV), CHEMBL2146190	2770
[Bis(aminomethyl)tetramethylenesilane]tetrachloropaltinum(IV), CHEMBL2146189	1620
cis-Bis[[(trimethylsilyl)methyl]amino]tetrachloroplatinum(IV), CHEMBL2146191	2250
mu-(1,7-nanodiamine-N,N')bis-(cis-aminedichloroplatimum (II)), CHEMBL2146215	2410
[Bis(aminomethyl)diethylsilane]tetrachloroplatinum(IV), CHEMBL2146203	1220
CISPLATIN, CHEMBL11359	1600
[Bis(aminomethyl)ethylmethylsilane]tetrachloroplatinum(IV), CHEMBL2146192	2080
[Bis(aminomethyl)pentamethylenesilane]dichloropaltinum(II), CHEMBL2146202	1540
[Bis(aminomethyl)dimethylsilane]dichloroplatinum (II), CHEMBL2146201	17700
